In PubChem BioAssay AID1159580 (chemical genetic matrix, 2015):
In all, about 5,500 compounds went through this assay and about 2,000 (36%) were called active. Not shown: some 18% with an inconclusive outcome. Rule as the data show it: active = normalized growth mostly below about 0.91 (no sharp cut-off); inconclusive = no clear call, values can overlap the other calls; inactive = mostly above about 0.92. Some of the results follow.

Experiment: chemical genetic growth profiling, strain panel (AID 1159580);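 also: tested at 20 µM; growth read once vehicle control cultures reached saturation at 30 °C; 1 = growth at the plate median or of vehicle wells; lower values mean less growth of the strain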
Conditions: growth OD

Measured: normalized growth

COc1c(N2CCNC(C)C2)c(F)cc2c(=O)c(C(=O)O)cn(C3CC3)c12 (configuration not stated)
inactive: S. cerevisiae deletion strains, locus YJR075W, strain HOC1, active compounds read low 0.989 | S. cerevisiae deletion strains, locus YKL009W, strain mrt4, active compounds read low 1.02 | S. cerevisiae deletion strains, locus YKL068W, active compounds read low 0.997 | S. cerevisiae deletion strains, locus YKL085W, strain MDH1 (second series), active compounds read low 0.995 | S. cerevisiae deletion strains, locus YKL085W, strain MDH1, active compounds read low 0.995 | S. cerevisiae deletion strains, locus YKL160W, strain elf1, active compounds read low 0.975 | S. cerevisiae deletion strains, locus YKL190W, strain CNB1, active compounds read low 1.01 | S. cerevisiae deletion strains, locus YKR001C, strain vps1, active compounds read low 0.996 | S. cerevisiae deletion strains, locus YKR026C, strain gcn3, active compounds read low 0.987 | S. cerevisiae deletion strains, locus YKR091W, strain srl3, active compounds read low 0.98 | S. cerevisiae deletion strains, locus YLL001W, strain dnm1, active compounds read low 0.998 | S. cerevisiae deletion strains, locus YLL026W, active compounds read low 0.985 | S. cerevisiae deletion strains, locus YLL041C, strain sdh2, active compounds read low 0.988 | S. cerevisiae deletion strains, locus YLR027C, strain aat2, active compounds read low 0.99 | S. cerevisiae deletion strains, locus YLR039C, strain RIC1, active compounds read low 0.837 | S. cerevisiae deletion strains, locus YLR058C, strain SHM2, active compounds read low 1 | S. cerevisiae deletion strains, locus YLR102C, strain apc9, active compounds read low 0.988 | S. cerevisiae deletion strains, locus YLR113W, strain HOG1, active compounds read low 1.03 | S. cerevisiae deletion strains, locus YLR221C, strain rsa3, active compounds read low 0.975 | S. cerevisiae deletion strains, locus YLR258W, strain gsy2, active compounds read low 0.987 | S. cerevisiae deletion strains, locus YLR262C, strain YPT6 (second series), active compounds read low 0.915 | S. cerevisiae deletion strains, locus YLR262C, strain YPT6, active compounds read low 0.846 | S. cerevisiae deletion strains, locus YLR268W, strain sec22, active compounds read low 0.988 | S. cerevisiae deletion strains, locus YLR330W, strain CHS5, active compounds read low 1.01 | S. cerevisiae deletion strains, locus YLR342W, strain FKS1 (second series), active compounds read low 0.881 | S. cerevisiae deletion strains, locus YLR342W, strain FKS1, active compounds read low 0.972 | S. cerevisiae deletion strains, locus YLR357W, strain rsc2, active compounds read low 0.934 | S. cerevisiae deletion strains, locus YLR370C, strain arc18, active compounds read low 0.978 | S. cerevisiae deletion strains, locus YLR371W, strain rom2, active compounds read low 0.989 | S. cerevisiae deletion strains, locus YLR384C, strain iki3, active compounds read low 0.995 | S. cerevisiae deletion strains, locus YLR418C, strain cdc73, active compounds read low 0.973 | S. cerevisiae deletion strains, locus YML016C, strain PPZ1, active compounds read low 1.01 | S. cerevisiae deletion strains, locus YML120C, strain ndi1, active compounds read low 0.984 | S. cerevisiae deletion strains, locus YML124C, strain tub3, active compounds read low 0.985 | S. cerevisiae deletion strains, locus YMR058W, strain fet3, active compounds read low 0.992 | S. cerevisiae deletion strains, locus YMR078C, strain ctf18, active compounds read low 0.974 | S. cerevisiae deletion strains, locus YMR125W, strain sto1, active compounds read low 0.928 | S. cerevisiae deletion strains, locus YMR129W, active compounds read low 0.974 | S. cerevisiae deletion strains, locus YMR205C, strain PFK2, active compounds read low 0.996 | S. cerevisiae deletion strains, locus YMR223W, strain ubp8, active compounds read low 0.999 | S. cerevisiae deletion strains, locus YMR231W, strain pep5, active compounds read low 0.993 | S. cerevisiae deletion strains, locus YMR263W, strain SAP30, active compounds read low 1.01 | S. cerevisiae deletion strains, locus YMR307W, strain GAS1, active compounds read low 0.845 | S. cerevisiae deletion strains, locus YNL067W, strain RPL9B, active compounds read low 1 | S. cerevisiae deletion strains, locus YNL071W, strain lat1, active compounds read low 0.985 | S. cerevisiae deletion strains, locus YNL128W, strain TEP1, active compounds read low 1.03 | S. cerevisiae deletion strains, locus YNL153C, strain GIM3, active compounds read low 1.01 | S. cerevisiae deletion strains, locus YNL183C, strain NPR1, active compounds read low 0.983 | S. cerevisiae deletion strains, locus YNL209W, strain ssb2, active compounds read low 0.986 | S. cerevisiae deletion strains, locus YNL233W, strain BNI4, active compounds read low 1.01 | S. cerevisiae deletion strains, locus YNL248C, strain rpa49, active compounds read low 0.917 | S. cerevisiae deletion strains, locus YNL271C, strain bni1, active compounds read low 1 | S. cerevisiae deletion strains, locus YNL298W, strain CLA4, active compounds read low 1.02 | S. cerevisiae deletion strains, locus YNL307C, strain MCK1, active compounds read low 1 | S. cerevisiae deletion strains, locus YNL322C, strain KRE1 (second series), active compounds read low 0.967 | S. cerevisiae deletion strains, locus YNL322C, strain KRE1, active compounds read low 1.01 | S. cerevisiae deletion strains, locus YNR049C, strain mso1, active compounds read low 0.963 | S. cerevisiae deletion strains, locus YNR052C, strain pop2, active compounds read low 1 | S. cerevisiae deletion strains, locus YOL006C, strain TOP1, active compounds read low 0.936 | S. cerevisiae deletion strains, locus YOL012C, strain htz1 0.555 | S. cerevisiae deletion strains, locus YOL147C, strain pex11, active compounds read low 1 | S. cerevisiae deletion strains, locus YOR001W, strain rrp6, active compounds read low 0.986 | S. cerevisiae deletion strains, locus YOR061W, strain CKA2, active compounds read low 1.01 | S. cerevisiae deletion strains, locus YOR069W, strain VPS5, active compounds read low 1.01 | S. cerevisiae deletion strains, locus YOR070C, strain gyp1, active compounds read low 0.994 | S. cerevisiae deletion strains, locus YOR080W, strain dia2, active compounds read low 0.97 | S. cerevisiae deletion strains, locus YOR083W, strain WHI5, active compounds read low 1 | S. cerevisiae deletion strains, locus YOR106W, strain vam3, active compounds read low 0.994 | S. cerevisiae deletion strains, locus YOR136W, strain idh2, active compounds read low 1 | S. cerevisiae deletion strains, locus YOR144C, strain elg1, active compounds read low 0.998 | S. cerevisiae deletion strains, locus YOR184W, strain ser1, active compounds read low 0.99 | S. cerevisiae deletion strains, locus YOR231W, strain MKK1, active compounds read low 1.01 | S. cerevisiae deletion strains, locus YOR265W, strain rbl2, active compounds read low 0.984 | S. cerevisiae deletion strains, locus YOR270C, strain vph1, active compounds read low 0.896 | S. cerevisiae deletion strains, locus YOR290C, strain snf2, active compounds read low 0.951 | S. cerevisiae deletion strains, locus YOR316C, strain cot1, active compounds read low 0.995 | S. cerevisiae deletion strains, locus YPL051W, strain arl3, active compounds read low 0.975 | S. cerevisiae deletion strains, locus YPL055C, strain LGE1, active compounds read low 0.992 | S. cerevisiae deletion strains, locus YPL078C, strain atp4, active compounds read low 0.99 | S. cerevisiae deletion strains, locus YPL106C, strain sse1, active compounds read low 0.946 | S. cerevisiae deletion strains, locus YPL240C, strain hsp82, active compounds read low 0.986 | S. cerevisiae deletion strains, locus YPL241C, strain CIN2, active compounds read low 1.01 | S. cerevisiae deletion strains, locus YPL256C, strain CLN2, active compounds read low 0.956 | S. cerevisiae deletion strains, locus YPR119W, strain clb2, active compounds read low 0.997 | S. cerevisiae deletion strains, locus YPR141C, strain kar3, active compounds read low 1 | S. cerevisiae deletion strains, locus YPR163C, strain tif3, active compounds read low 1 | S. cerevisiae deletion strains, locus YPR167C, strain met16, active compounds read low 0.996 | S. cerevisiae deletion strains, strain wtn01, active compounds read low 0.996 | S. cerevisiae strains, strain wild type, active compounds read low 1.01
active: S. cerevisiae deletion strains, locus YLR320W, strain mms22, active compounds read low 0.75 | S. cerevisiae deletion strains, locus YML032C, strain rad52, active compounds read low 0.492 | S. cerevisiae deletion strains, locus YNL250W, strain rad50, active compounds read low 0.868
